Values joined by “and” are separate entries in the source; they are usually repeats but may differ in a detail not shown here. Identical values can stand only once. Compounds without any hit were thinned out: in the full panel of roughly 83,000, 20% have a hit.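 Values shown are percent growth following 48 h exposure of cells in 96-well plates to a single concentration of compound; below 10 was considered active.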 Values without a mark were called inactive. Active and inactive are the calls of the source.
The compounds below were run on MDA-MB-468 breast (assay: NCI-60 one-dose screen, 48 h (100 = growth as untreated, 0 = no growth, -100 = all killed)). Conditions: 10 µM unless noted.
For `COc1ccc([C@@H]2[C@@H](O)C(=O)N2c2cc(OC)c(OC)c(OC)c2)cc1F`, the growth was -3.08% (active).
In the case of `CCCNC(=O)Nc1ccc2cc3ccc(NC(=O)NCCC)cc3nc2c1`, the growth is reported as -52.4% (active).
In the case of `CC(C)(C)CC(C)(C)Cc1ccc(OCCOCC[N+](C)(C)Cc2ccccc2)cc1`, the growth is reported as -35.3% (active).
`O=C(Cn1c(C(=O)c2ccccc2)nc2ccccc21)c1ccc(F)cc1` showed a growth of 35.1%.
For `C#Cc1cc2c(N)c(C(=O)c3cc(OC)c(OC)c(OC)c3)[nH]c2cc1OC`, the growth was 9.88% (active).
For `NCCCCCCNc1cc(-c2cccc(OC(F)(F)F)c2)nc2ccc(N3CCCC3)cc12`, the growth was -87.9% (active).
Compound `CN(C)c1ccc(/C=c2\sc3nc4ccccc4n3c2=O)cc1` has a growth of 78.4%.
With `CCOC(=O)c1c(Nc2nc3ccccc3s2)sc2c1CCC(=O)C2` the growth was 94.8%.
Work on `C=C(C(N)=O)C(N)C(=O)O` (centres undefined) yielded a growth of 121%.
With `CS(=O)(=O)c1nccc(-c2c(-c3cccc(OCc4ccc(Cl)c(C(F)(F)F)c4)c3)nc3sccn23)n1` the growth was -66.1% (active).
With `Cc1nn(-c2ccc(Cl)cc2)c2ncnc(N/N=C/c3ccccc3O)c12` the growth was -30.8% (active) and -12.1% (active).
With `COc1ccccc1Cn1cc2c(c1)-c1oncc1CC2` the growth was 6.66% (active).
With `O=S(=O)(NCCCNc1nccc(-c2c(-c3cccc(O)c3)nc3occn23)n1)c1ccc(Br)cc1` the growth was 96.3%.
In the case of `CCOC(=O)n1cc(C2=C(c3ccc(OC)c(OC)c3)COC2=O)c2ccccc21`, the growth is reported as -41.8% (active).
In the case of `Nc1cc(-c2c[nH]c3ccc(Cl)cc23)nc2cc(-c3c[nH]c4ccc(Cl)cc34)nn12`, the growth is reported as 68.2%.
For `C#C[C@@]1(O)[C@@H](CO)O[C@@H](n2cc(C(F)(F)F)c3c(N)ncnc32)[C@@H]1O`, the growth was -56.3% (active).
`CCCCCCCC(=O)SCC/C=C/[C@@H]1CC(=O)NCc2cccc(n2)C2=N[C@@](C)(CS2)C(=O)N[C@@H](C(C)C)C(=O)O1` gave a growth of 12.4%.
In the case of `O=C1Nc2cc(OC(F)(F)F)ccc2Oc2ccc(-c3ccnc(N4CC[C@H](O)C4)c3)cc21`, the growth is reported as -28.9% (active).
In the case of `C=CCOc1cccc(/C=C/C(=O)c2sc(Nc3cccnc3)nc2C)c1`, the growth is reported as 47.5%.
`O=C(O)/C=C/c1ccc2c(c1)CCC2` gave a growth of 104%.
`Nc1nc(CSc2n[nH]c(N)n2)nc(Nc2ccccc2)n1` was tested, and the growth was 108%.
`COc1ccc(C/C(C)=C(\c2ccc(Cl)cc2)c2ccc(OCCN3CCCCC3)cc2)cc1` was tested, and the growth was 98.2%.
In the case of `C/C(=N\NC(=O)CSc1nc2sc3c(c2c(=O)n1-c1ccccc1)CCC(C)C3)c1ccc(Cl)cc1` (centres undefined), the growth is reported as -28% (active).
`Cc1cc(N=C2C=CC(=[N+](C)C)C=C2)c(N)cc1N` was tested, and the growth was 39.6%.
Compound `CSc1nc(Nc2cccc(NC(=O)/C(C#N)=C/c3c(Cl)cccc3Cl)c2)c(C#N)c(-c2cccc([N+](=O)[O-])c2)n1` has a growth of 36.9%.
In the case of `O=C(Nc1ccc(-c2ccnc(Nc3ccc(N4CCOCC4)cc3)n2)cc1)[C@@H]1CCCN1`, the growth is reported as 36.2%.
`COc1ccc2c(c1)c(C(=O)c1nc(-c3cn(C)c4ccccc34)no1)cn2C` was tested, and the growth was 108%.
`N#Cc1c(N)c(C(=O)c2ccc3c(c2)OCCO3)n2c1CCCC2` gave a growth of 35.5%.
Work on `Nc1ccc2c(c1)Cc1cc(Cl)c(Cl)cc1-2` yielded a growth of 34.4%.
`Cc1ccccc1Nc1nc2nonc2nc1Nc1cccc(C)c1C` gave a growth of 12.3%.
For `O=C(CCCN1CCOCC1)Nc1ccc(Cn2nnc3c2C(=O)c2nnn(Cc4ccc(NC(=O)CCCN5CCOCC5)cc4)c2C3=O)cc1`, the growth was -74.7% (active).
In the case of `Nc1ccc(-c2ccc(-c3ccccc3N)c3[nH]c4ccccc4c23)cc1`, the growth is reported as -5.32% (active).
`COC(=O)/C=C1/SC(N2N=C(c3cccs3)CC2c2ccc(F)cc2)=NC1=O` (centres undefined) showed a growth of 36.7%.
Compound `COc1ccc(-c2cc(-c3cccnc3)nc3sc4c(N)c(C(C)=O)c(-c5ccccc5)nc4c23)cc1OC` has a growth of 76.3%.
In the case of `C=CCSSc1ncnc2c1ncn2C1OC(CO)C(O)C1O` (centres undefined), the growth is reported as 7.11% (active).
In the case of `COc1ccc(/C=C/C(=O)Nc2cc(/C=C\c3cc(OC)c(OC)c(OC)c3)cc(OC)c2OC)cc1OC`, the growth is reported as 17.5%.
In the case of `Cc1cccc2nc3c(n12)C(=O)C(=O)c1ccccc1-3`, the growth is reported as 79.9%.
For `Nc1nc(N)c2c(n1)NC(c1cccc(Nc3ccnc4cc(C(F)(F)F)ccc34)c1)CC(c1ccc(Br)cc1)=N2` (centres undefined), the growth was 41.9%.
In the case of `Cc1cc(I)nc2ccccc12`, the growth is reported as 109%.
